Results on 105 compounds are retold here after PubChem BioAssay AID588342 (National Center for Advancing Translational Sciences (NCATS), 2011).

Among all 360,000 compounds or so, about 25,000 (6.9%) were called active. Entries that show only a call come without a potency. About 9% were inconclusive and are not listed. The sample holds actives, similar compounds and a random draw of the others, so the mix is not that of the screen. Unmarked numbers belong to inactive results. Calls come from the whole dose curve; as a rule, active = well fitted inhibition curve with a large enough effect; inconclusive = small, poorly fitted or top-dose-only effect; inactive = flat fitted curve, though single readings scatter.
Potency is the fitted concentration of half-maximal effect.

The target of this experiment is Luciferin 4-monooxygenase (Photinus pyralis) (UniProt P08659). Put plainly: qHTS profiling assay for firefly luciferase inhibitor/activator using purifed enzyme and Km concentrations of substrates (counterscreen for miR-21 project). Note: nearly all actives have a fitted effect of over 55% in size. As to conditions: purified FLuc, luminescence inhibition; series mostly up to 57.5 µM. In short, it runs like this: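 Purified P. pyralis luciferase, 10 nM final, with Km-level 10 uM D-luciferin and 10 uM ATP in 50 mM Tris acetate pH 7.5, 10 mM Mg acetate, 0.01% Tween-20, 0.05% BSA; 6-point qHTS titration about 60 µM downward; luminescence read.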
Sequence of Luciferin 4-monooxygenase (Photinus pyralis) (P08659 whole entry, looked up): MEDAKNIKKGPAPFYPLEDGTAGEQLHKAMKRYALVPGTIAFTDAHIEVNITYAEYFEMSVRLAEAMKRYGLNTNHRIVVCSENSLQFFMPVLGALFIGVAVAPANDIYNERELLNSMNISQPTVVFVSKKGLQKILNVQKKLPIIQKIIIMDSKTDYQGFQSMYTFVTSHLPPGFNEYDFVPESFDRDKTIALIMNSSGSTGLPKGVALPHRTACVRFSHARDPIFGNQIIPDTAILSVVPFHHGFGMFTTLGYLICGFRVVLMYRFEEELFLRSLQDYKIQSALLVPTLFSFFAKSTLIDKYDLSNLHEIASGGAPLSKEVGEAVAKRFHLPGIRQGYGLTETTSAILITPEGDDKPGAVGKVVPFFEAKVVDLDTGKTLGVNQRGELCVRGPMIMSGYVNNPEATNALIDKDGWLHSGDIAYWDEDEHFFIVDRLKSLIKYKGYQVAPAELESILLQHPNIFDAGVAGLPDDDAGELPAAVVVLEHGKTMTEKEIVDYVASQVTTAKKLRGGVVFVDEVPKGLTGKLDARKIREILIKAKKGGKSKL
Turning to `O=C(NCCc1ccccc1)c1ccc2c(c1)N(Cc1ccccc1)CCS2`, the Potency result was “inactive”.
Still for that read-out and setting: with `CC(=O)N1c2ccccc2CC1C(=O)N1CCN(c2ccc(F)cc2)CC1` (stereo not given) the entry was “inactive”.
Still for that read-out and setting: in the case of `CCOc1ccccc1-c1cc(C(=O)N/N=C(\C)c2cccnc2)c2ccccc2n1` it was “inactive”; in that of `Cn1c(=O)c2c(-c3ccccc3Br)n(Cc3ccccc3)cc2n(C)c1=O`, “inactive”.
The same measure, in the same setting: with `CSc1nc(=O)c2c(n1C)NC(=O)CC2c1ccccc1OC(C)C` (stereo not given) the entry was “inactive”.
With `COc1ccc(-c2nc3n(c2Br)CCC3)cc1`, the Potency is 7.57 µM (active).
The same measure, in the same setting: with `CCCn1c(NCc2ccc(N(CC)CC)cc2)nc2ccccc21` the entry was “inactive”; with `Cc1nc2scc(-c3cccs3)c2c(=O)n1N`, “inactive”; with `CCN(CC(=O)NCc1ccc(Cl)cc1)C(=O)c1c(C)noc1C`, “inactive”.
On the same count and under the same terms, in the case of `Cc1ccc(Nc2c(-c3ccc(C)cc3)nc3cnccn23)cc1` it was “inactive”; in that of `CC[N+]1(CC)CC2=Cc3ccccc3CC2C1` (stereo not given), “inactive”.
Regarding `COc1ccc(C(=O)Nc2cc(C)c(NC(=O)c3ccccc3OC)cn2)cc1`, the Potency is 2.13 µM (active).
On the same count and under the same terms, with `CC(C)(c1ccccc1)c1ccc(OCCN2CCCC2)cc1` the entry was “inactive”; with `Cc1ccc(-c2cnc(C3CC3)o2)cc1S(=O)(=O)Nc1cccc(C)c1C`, “inactive”; with `Cc1ccccc1-n1c(SCC(=O)NCc2cccs2)nnc1-c1ccncc1`, “inactive”.
The same measure, in the same setting: in the case of `Cc1ccc(NC(=O)CSc2nc3c(c(=O)[nH]2)CN(Cc2ccc4c(c2)OCO4)CC3)cc1C` it was “inactive”; in that of `COc1ccc(NC(=S)N2CCCC(CO)C2)c(OC)c1` (stereo not given), “inactive”; in that of `Cc1ccc(NC(=O)COc2ccc(/C=C3/NC(=O)NC3=O)cc2)cc1`, “inactive”.
On the same count and under the same terms, with `COc1ccc(OC)c(-c2nc(C(N)=O)c3c(n2)n(-c2ccc4c(c2)OCO4)c(=O)n3C)c1` the entry was “inactive”; with `CCCCCn1c(CCNC(=O)c2ccc(F)cc2)nc2ccccc21`, “inactive”; with `CCOc1ccc(-n2c(C)nc3c(cnn3-c3ccc(C)cc3)c2=O)cc1`, “inactive”.
With `O=C(NCc1ccc2c(c1)CCN2C(=O)c1ccccc1)c1ccccc1`, the Potency entry was “inactive”.
On the same count and under the same terms, with `O=C(Cn1cc(/C=N/NC(=O)c2cccc(C(F)(F)F)c2)c2ccccc21)Nc1ccc(F)cc1` the entry was “inactive”.
Same read-out and setting: in the case of `O=C(Nc1sc2c(c1C(=O)O)CCC2)c1ccccc1F` it was 26.9 µM (active); in that of `O=C(Nc1ccccc1)/C(=C\c1ccco1)NC(=O)c1ccco1`, “inactive”.
Same read-out and setting: in the case of `CCOc1ncccc1C(=O)Nc1ccc(S(=O)(=O)Nc2nc(C)cc(C)n2)cc1` it was “inactive”.
Take `COc1ccc2oc(=O)c(C(=O)NCc3ccccn3)cc2c1`: the Potency result is “inactive”.
Still for that read-out and setting: with `CN(CCO)c1ccc(/C=N/Nc2nncc3ccccc23)cc1` the figure was 0.0757 µM (active); with `CCOCCCNC(=O)C(NC(=O)c1ccccc1O)c1ccccc1` (stereo not given), “inactive”.
As to `O=C(NCc1ccc(Cl)c(Cl)c1)c1cccnc1`, the Potency result is “inactive”.
Still for that read-out and setting: in the case of `Cn1c(=O)n(Cc2ccco2)c(=N)c2c3c(sc21)CCCC3` it was “inactive”; in that of `O=C(Nc1cccc(Cl)c1)C1CCCN(c2cnccn2)C1` (stereo not given), “inactive”.
With `CC(C)NS(=O)(=O)c1ccc(OCC(=O)Nc2ccc3c(c2)OCCO3)cc1`, the activity change, negative = inhibition was 3.95% [at 2.3 µM].
Regarding `CCOc1ccc(S(=O)(=O)c2cn(Cc3ccc(OC)cc3)c3ccc(F)cc3c2=O)cc1`, the Potency entry is “inactive”.
In the case of `Nc1c(Cl)cc(-c2csc(N3CCCC3c3nc4cc(Cl)c(Cl)cc4n3CCOCCO)n2)cc1Cl` (stereo not given), the Potency result was “inactive”.
As to `Cc1nnc(N(Cc2ccco2)C(=O)c2ccno2)s1`, the Potency result was “inactive”.
As for `O=C(/C=C/Sc1ncn[nH]1)c1ccc(Cl)cc1`, the Potency is 1.9 µM (active).
As for `COc1cccc2c1cc1c(=O)n(CC(=O)N3CCN(c4ccccc4)CC3)nc(C)n12`, the Potency result is “inactive”.
Still for that read-out and setting: in the case of `COc1ccc(NC(=O)COCc2cc(-c3ccco3)on2)cc1` it was “inactive”; in that of `Cc1ccc2c(c1)N(C(=O)CCC(=O)N1CCc3ccccc3C1)CCO2`, “inactive”; in that of `CC(=O)c1cc(-c2ccccc2)[nH]c1N1CCCC1`, “inactive”.
`Cc1ccc(CCNC(=O)c2ccc3c(c2)nc2n3CCC(C)C2)cc1` (stereo not given): the Potency result is “inactive”.
Consider `O=C(Cn1nnc2ccccc2c1=O)Nc1cc(C(F)(F)F)ccc1N1CCOCC1`, for which the Potency entry is “inactive”.
Still for that read-out and setting: in the case of `CCOc1ccccc1N(CC)C(=O)Nc1cn(C)c(=O)c2ccccc12` it was “inactive”; in that of `CCC1C=C(c2ccccc2)C=CN=C1N(CC)CC` (stereo not given), “inactive”.
Same read-out and setting: with `COc1cc(/C=N/Nc2nn3cnnc3c3ccccc23)cc(OC)c1OC` the figure was 0.953 µM (active); with `COc1ccc(S(=O)(=O)NCc2cccn2Cc2cccc(C)c2)cc1Cl`, “inactive”.
In the case of `Cc1ccsc1C(=O)OCC(=O)Nc1cccc(F)c1`, the Potency entry is “inactive”.
Turning to `COc1ccc(OC)c(NC(=O)CSC2=Nc3ccccc3C3=NC(CC(=O)NCc4ccc(F)cc4)C(=O)N23)c1` (stereo not given), the Potency entry was “inactive”.
The same measure, in the same setting: in the case of `CCOCCCNC(=O)c1ccc2nc(CCc3ccccc3)oc2c1` it was “inactive”.
Consider `CCCCOc1ccc(CNC(=O)c2ccc3c(c2)N(C)C(=O)C2CCCCN32)cc1` (stereo not given), for which the Potency result is “inactive”.
Same read-out and setting: with `Cc1c(Cl)cccc1NC(=O)Cn1cc(C(=O)c2cccs2)c2ccccc21` the entry was “inactive”.
Still for that read-out and setting: in the case of `CCOc1ccc(-c2nonc2NC(=O)c2oc3ccc(CC)cc3c2C)cc1` it was “inactive”; in that of `O=S(=O)(c1ccc(Br)cc1)c1nnn2c1nc(NC1CCCCCC1)c1sccc12`, “inactive”.
The same measure, in the same setting: in the case of `Cc1ccc(S(=O)(=O)NCC(=O)Nc2ccc3c(c2)OCCO3)cc1` it was “inactive”; in that of `Cc1cc(N=Nc2ccc3ccccc3c2)ccc1O`, 1.35 µM (active).
In the case of `Cc1cc(/C=N/Nc2ccc([N+](=O)[O-])cn2)c(C)n1-c1cccc(C(=O)O)c1`, the Potency entry is “inactive”.
Same read-out and setting: with `CCOC(=O)c1cc(-c2ccccc2)n(-c2cccc(C(=O)Nc3cc(OC)cc(OC)c3)c2)c1C` the entry was “inactive”; with `CC(=O)N1CCN(CC(=O)Nc2ccc(C)c(F)c2)CC1`, “inactive”; with `CCOC(=O)c1ccc(NC2=CC(c3ccc(OCC)cc3)N(c3ccc(C(=O)OCC)cc3)C2=O)cc1` (stereo not given), “inactive”.
Still for that read-out and setting: with `COc1ccc2ccn(C)c2c1` the entry was “inactive”; with `Cc1nnc(NC(=O)CSc2nc3c([nH]c4ccccc43)c(=O)n2-c2cccc(Cl)c2)s1`, “inactive”.
Turning to `Cc1ccc(S(=O)(=O)N2CCC(C(=O)OCC(=O)N3CC(=O)Nc4ccccc43)CC2)cc1`, the Potency result was “inactive”.
Still for that read-out and setting: in the case of `CCc1nn(CC(=O)Nc2cccc(C)c2C)c(=O)c2cc3sccc3n12` it was “inactive”.
On the same count and under the same terms, in the case of `NC(=O)COc1ccccc1C(=O)NC12CC3CC(CC(C3)C1)C2` it was “inactive”.
On the same count and under the same terms, with `Cc1cc(-c2n[nH]c(=S)n2-c2ccc(C)c(C)c2)no1` the entry was “inactive”; with `COc1cccc(C(=O)NCc2ccc3c(c2)CCN3C(=O)c2ccncc2)c1`, “inactive”.
As to `C[C@H](NC(=O)NCCc1ccccc1)C(=O)O`, the Potency result is “inactive”.
Same read-out and setting: in the case of `COc1ccc(CNC(=O)CN2C(=O)NC3(CCCc4sccc43)C2=O)cc1` (stereo not given) it was “inactive”; in that of `Oc1c(CN2CCCC2)cc(COCc2ccccc2)c2cccnc12`, “inactive”.
As for `COc1ccc(CNC(=O)c2ccc(Br)s2)cc1OC`, the Potency result was “inactive”.
Still for that read-out and setting: in the case of `Cc1ccc(S(=O)(=O)N(C)C)cc1NC(=O)C1Cc2ccccc2CN1C(=O)c1ccco1` (stereo not given) it was “inactive”; in that of `Cc1cccc(NC(=O)c2ccc3ccccc3n2)n1`, 6.01 µM (active).
The same measure, in the same setting: in the case of `COCCN1Cc2cccc(C(=O)Nc3ccccc3OC)c2C1=O` it was “inactive”.
On the same count and under the same terms, in the case of `Cn1nc(C(C)(C)C)c(NC(=O)c2sccc2Cl)c1C(C)(C)C` it was “inactive”.
Take `O=C(CCn1c(=O)c2sccc2n(Cc2ccc(F)cc2)c1=O)NCc1ccc2c(c1)OCO2`: the Potency result is “inactive”.
Still for that read-out and setting: in the case of `COc1ccc(/C=N/OCc2ccccc2C#N)c(OC)c1` it was 21.3 µM (active).
Same read-out and setting: in the case of `CCCCCn1c(=O)[nH]c2cc(C(=O)NCCN(C)CCCC)ccc2c1=O` it was “inactive”; in that of `Cc1cc(Cl)ccc1OCC(=O)N(Cc1ccc(N(C)C)cc1)C1CCS(=O)(=O)C1` (stereo not given), “inactive”.
The same measure, in the same setting: in the case of `Cc1ccc(C(=O)Nc2cc3c(cc2N2CCCC2)n(C)c(=O)c(=O)n3C)cc1` it was “inactive”; in that of `CCOC(=O)c1sc(N)c(C#N)c1COC(=O)C1=COCCO1`, “inactive”.
Regarding `CC(C)CNc1ncnc2c1nnn2C`, the Potency result was “inactive”.
On the same count and under the same terms, with `C/C(N)=C(/C#N)C(=O)COC(=O)c1cc(-c2ccc(C)cc2)nc2ccccc12` the figure was 9.53 µM (active); with `NC(=O)c1ccsc1NC(=O)COC(=O)COc1ccc(C=O)cc1`, “inactive”; with `COc1cccc2sc(N(CCCN(C)C)C(=O)C(c3ccccc3)c3ccccc3)nc12`, “inactive”.
Still for that read-out and setting: with `Cc1cc(C(=O)N/N=C/c2ccccn2)c2ccccc2n1` the entry was “inactive”; with `Cc1c(Cl)cccc1NC(=O)N1CCN(C(=O)c2nsc3ccccc23)CC1`, “inactive”.
Still for that read-out and setting: in the case of `O=C(NCCCN1CCOCC1)c1cc(-c2cccc(O)c2)on1` it was “inactive”.
For the compound `COc1ccccc1CC(NC(C)=O)C(=O)NC1CCN(C(=O)Nc2ccccc2Cl)CC1` (stereo not given), the Potency result was “inactive”.
Same read-out and setting: in the case of `CCCCN1C(=O)c2[nH]nc(-c3ccccc3O)c2C1c1cccc(OCc2ccccc2)c1` (stereo not given) it was “inactive”; in that of `Cn1cccc1/C=N/NC(=O)c1ccc(OC(F)(F)C(F)F)cc1`, 12 µM (active).
On to `CC(CC(=O)Nc1ccccc1)n1ccnc1` (stereo not given), for which the Potency result is “inactive”.
In the case of `COCCNC(=S)c1ccc(OC)cc1`, the Potency entry is “inactive”.
The same measure, in the same setting: with `CCOc1ccc(N2CC(C)Cn3c2nc2c3c(=O)n(Cc3c(F)cccc3Cl)c(=O)n2C)cc1` (stereo not given) the entry was “inactive”; with `Cc1ccc(C(=O)CSc2nc3ccccc3c(=O)n2N)o1`, 12 µM (active); with `CC(C)Cc1nc(Nc2ccc(S(=O)(=O)N3CCCC3)cc2)c2nnn(Cc3ccccc3)c2n1`, “inactive”.
In the case of `N/C(=N\OC(=O)c1ccc2c(c1)OCO2)c1ccc(Br)cc1`, the Potency is 1.69 µM (active).
On to `NC(=O)c1ccc(NC(=O)COC(=O)c2ccc([N+](=O)[O-])cc2)cc1`, for which the Potency result was “inactive”.
The same measure, in the same setting: with `O=C(Nc1cccnc1Cl)c1cc(-c2cccc(Cl)c2)on1` the entry was “inactive”; with `COc1ccc(CCNC(=O)Cn2c(=O)cc(C(F)(F)F)c3c(C)nn(C)c32)c(OC)c1`, “inactive”.
The same measure, in the same setting: with `Cc1ccccc1Nc1nc(N)nc(CSc2ccccc2)n1` the figure was 2.13 µM (active); with `CCOC(=O)c1cccnc1NC(=O)c1ccncc1`, “inactive”; with `COc1cc(C=O)ccc1Oc1nnnn1-c1ccccc1`, “inactive”.
Take `COc1ccc(S(=O)(=O)n2cnc3ccccc32)c(C)c1`: the Potency entry is “inactive”.
Same read-out and setting: in the case of `CCCCCc1ccc(-c2ccc(OCC)cc2)nc1` it was 10.7 µM (active).
